Bioassay records (PubChem)
GBA activity = alters purified human glucocerebrosidase activity | P04062 | purified enzyme, resorufin glucoside fluorescence (screen aimed at inhibitors), 20 min | Potency, µM | 48,000 compounds, 1.1% hits; in the data active = potency below about 15 µM; inconclusive = mostly about 16 µM to 33 µM;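 also: the screen sought inhibitors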
Target sequence (P04062 whole entry, looked up): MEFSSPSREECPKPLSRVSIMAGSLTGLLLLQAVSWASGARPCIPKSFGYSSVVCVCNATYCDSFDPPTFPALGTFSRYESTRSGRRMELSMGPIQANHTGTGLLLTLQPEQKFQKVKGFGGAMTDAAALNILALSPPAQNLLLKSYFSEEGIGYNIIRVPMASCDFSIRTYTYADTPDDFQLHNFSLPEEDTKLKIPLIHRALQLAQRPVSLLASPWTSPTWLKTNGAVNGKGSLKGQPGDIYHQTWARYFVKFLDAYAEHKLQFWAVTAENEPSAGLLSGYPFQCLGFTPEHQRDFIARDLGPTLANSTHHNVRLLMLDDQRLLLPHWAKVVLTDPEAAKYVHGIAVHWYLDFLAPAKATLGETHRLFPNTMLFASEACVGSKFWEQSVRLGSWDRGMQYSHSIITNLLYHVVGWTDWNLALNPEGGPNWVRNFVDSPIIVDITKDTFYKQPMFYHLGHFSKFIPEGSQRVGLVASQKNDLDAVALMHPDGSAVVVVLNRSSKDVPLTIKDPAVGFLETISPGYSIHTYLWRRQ
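Normal human glucocerebrosidase (0.2 nM final) was assayed with resorufin β-D-glucopyranoside (30 uM final) in 50mM citric acid/KH2PO4, 10mM sodium taurocholate, 0.01% tween-20, pH 5.9. Compounds were titrated; fluorescence (Ex 548, Em 600) read after 20 min at RT.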
Luciferase inh = firefly luciferase inhibition. P08659. Potency, µM (top dose mostly 57.1 µM), usual class: inhibitors. 72,000 compounds, 2.2% hits. AID 411. purified firefly luciferase, luminescence, 8 min; also: nearly all actives have a fitted effect of over 40% in size
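Compounds were tested as concentration series (qHTS) against purified P. pyralis luciferase with luciferin and 10 uM ATP in 50 mM imidazole pH 7.2, 50 mM KCl, 7 mM MgCl2, 0.01% Tween 20, 0.05% BSA. Luminescence was read after 8 min at ambient temperature.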
ERK AVP block = blocks ERK signaling stimulated by vasopressin; HEK293-V1b, vasopressin-stimulated pERK AlphaScreen; Potency, µM (titrated, usually from 57.5 µM), most hits filed as inhibitors; 72,000 compounds, 0.99% hits; also: nearly all actives have a fitted effect of over 55% in size
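HEK293 cells stably expressing V1b receptor, seeded overnight in 1% FBS, were treated with compounds for 30 min at 37C, then stimulated 5 min with 25 nM vasopressin; phospho-ERK read by AlphaScreen SureFire after lysis.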
PK Bst = modulators of Bacillus stearothermophilus pyruvate kinase | purified pyruvate kinase, luminescence ATP production; ribose 5-phosphate activator present at AC10 | Potency, µM | 51,000 compounds, 1.2% hits; in the data active = potency below about 11 µM; inconclusive = mostly about 12 µM to 25 µM;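 the screen sought inhibitors and activators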
Numbers stand for hits; . = inactive; ? = inconclusive; / = no result given; [ ] = another dose, or the depositor's remark. Hits are enriched below; roughly 3.9% of the tested compounds scored in any of these assays. Unless noted, calls follow the shape of the dose curve; as a rule, active = well fitted curve in the direction sought with a large enough effect; inconclusive = small, poorly fitted or top-dose-only effect, or another doubt; inactive = no such curve, though single readings can be large; an effect the other way counts as inactive or inconclusive.

SMILES	GBA activity	Luciferase inh	ERK AVP block	PK Bst
COc1ccc(N/C=C(\C#N)c2nc3ccccc3n2C)c(OC)c1	/	4µM	/	10
Clc1ccc(OCc2nnc(SCc3nc4ccccc4[nH]3)n2Cc2ccco2)cc1	.	.	20µM	.
CCOC(=O)CSc1nnc2n(Cc3ccccc3)c(=O)c3c4c(sc3n12)CCC4	/	.	/	5.1
C=CCNc1nc(N)c(C(=O)Nc2cc(C)on2)s1	/	20µM	.	/
COc1ccc(C(=O)/C=C/Nc2cccc(C)n2)cc1OC	/	10µM	/	0.63
COc1cccc2sc(Nc3nnc(-c4ccccc4Cl)o3)nc12	/	15.8µM	/	/
COc1ccc(Oc2ncc3nc(-c4ccccc4)c(=O)n(CCC#N)c3n2)cc1	/	.[11.4 µM]	.	/
Cc1c(O)nc(SC2CC(=O)N(c3ccccc3)C2=O)[nH]c1=O (centres undefined)	.	.	.	.
COc1ccc(-c2cn3ccccc3n2)cc1OC	.	3.16µM	?	6.46
Cc1ccnc(NC(=O)Nc2cccc(F)c2)c1	.	3.2µM	.	.
O=[N+]([O-])c1ccc(CCO)cc1	/	/	.	/
O=C(CSc1nc2ccccc2[nH]1)Nc1ccc2c(c1)OCCO2	.	25.1µM	31.6µM	/
COc1ccc(OC)c(NC(=O)c2ccc(NS(=O)(=O)c3c(C)noc3C)cc2)c1	?	.	.	.
Cc1cc(N2CCOCC2)nc2ccc(NC(=O)CCC(=O)N3CCC(C)CC3)cc12	1.7	.	.	/
COc1ccccc1Nc1nc(N)nc(CSc2nncn2C)n1	.	.	.	.
N#Cc1cccc(-c2nc(NCc3ccccc3)c3ccccc3n2)c1	/	.[2.29 µM]	20µM	/
N=c1cc(C2(O)CCCCC2)n2c(nc3ccccc32)s1	.	1µM	?	1.1
Oc1ccc(Br)cc1/C=N/n1cnc2ccccc21	.	.	16µM	/
Cc1ccc(NC(=O)C2CCN(S(=O)(=O)c3cccc4cccnc34)CC2)nc1	/	.	32µM	/
CC1CCCCN1CCNc1nc(=S)[nH]c2ccccc12 (centres undefined)	/	.	.	.
O=C(Nc1ccc(F)cc1)c1cccc2c1C(=O)N(Cc1ccccn1)C2	/	.	.	11
O=C(c1ccccc1)c1ccc(OCC(O)CN2CCCCC2)cc1 (centres undefined)	.	.	.	.
CCOC(=O)Cn1c(C)nc2ccccc21	/	.	.	/
N[C@@H](C(=O)O)[C@H](O)C(=O)O	/	.	/	/
COc1c(F)c(F)c(C(=O)Nc2ccc(NC(=O)c3ccco3)cc2)c(F)c1F	1.5	.	.	.
SMILES	GBA activity	Luciferase inh	ERK AVP block	PK Bst
Cc1cnc(CNc2nc(-c3ccc(N(C)C)cc3)nc3ccccc23)cn1	/	0.79µM	.	/
CCCCCCCCCCCCCCC/C=C\[C@H](O)[C@@H](NC(=O)CCCCCCCCCCCCC)OC (tested in a mixture with another compound)	/	.	.	/
O=C(Nc1cccc2ccccc12)OC1C=CS(=O)(=O)C1 (centres undefined)	.	.	10µM	.
C[C@@]12CCC(=O)C[C@@H]1CC(=O)[C@H]1[C@H]3CCC[C@]3(C)C(=O)C[C@@H]12 (tested in a mixture with another compound)	/	.	.	/
Cc1ccc(OCC(=O)Nc2cccc(-c3nnc(-c4ccccc4)o3)c2)cc1	8.61	.	.	.
Clc1ccc(-c2nnc(SCc3ccon3)o2)c(Cl)c1	.	7.94µM	.	10.2
COc1ccccc1NC(=O)c1ccccc1-c1nc(-c2ccccc2OC)no1	.	16µM	.	/
CSc1nc2[nH]c3c(c2c2nnnn12)CCCC3	/	.	/	0.78
Cc1ccc(O)c(N=CC2=C(O)c3ccccc3C2=O)c1	/	25µM	?	/
Cc1ccccc1OCC(=O)Nc1cccc(N(C)S(C)(=O)=O)c1	.	20µM	.	/
COc1cccc(NC(=O)COc2ccccc2C(N)=O)c1	.	7.9µM	.	?
CC1(C)C=Cc2c(cc3occ(-c4ccc5c(c4)OCO5)c(=O)c3c2O)O1	/	/	.	/
c1ccc(-c2nc3nonc3nc2-c2ccccc2)cc1	.	.	13µM	.
CC(=O)c1cccc(NC(=O)c2cc(-c3ccc(F)cc3)on2)c1	.	.	.	.
NC(N)=N[C@H](CCC(=O)O)C(=O)O	/	.	.	/
COc1ccccc1Nc1nc(N)nc(-c2cc3ccccc3o2)n1	.	.	.	/
c1c2c(cc3sc(N4CCOCC4)nc13)OCO2	.	15.8µM	.	.
COC(=O)c1ccc(C(NC(=O)OCc2ccccc2)/C(F)=C/[C@@H](C)C(=O)N[C@@H](CO)Cc2ccccc2)cc1 (some centres undefined)	/	/	.	/
CCOC(=O)CNC(=O)CSc1ncnc2c1cnn2-c1ccccc1	.	.	.	.
CCc1nnc(NC(=O)Nc2ccccc2OC)s1	/	.	.	/
Nc1c(Cl)cc(Cl)cc1Cl	/	/	.	/
O=C(Nc1ccc(NC(=O)C2CC2)nc1)c1ccncc1	?	.	.	.
C#CCCCO/N=C1/C[C@@H](O)[C@@H](O)[C@@H]2[C@@H]3C(=O)N(c4cccc(Oc5ccccc5)c4)C(=O)[C@H]3CC[C@H]12	/	.[11.4 µM]	.[11.5 µM]	/
Cc1nc2nc(-c3ccccc3)cn2nc1C	.	13µM	.	.
CC(=O)OCC1OC(C#Cc2ccc(F)cc2F)C=CC1OC(C)=O (centres undefined)	/	/	.[11.5 µM]	/
SMILES	GBA activity	Luciferase inh	ERK AVP block	PK Bst
O=C1C(Cl)=C(N2CCOCC2)C(=O)N1CCc1ccccc1	.	.	.	.
O=C(O)CCCC[C@@H]1SC[C@H]2NC(=O)N[C@H]12	/	.[11.4 µM]	/	/
O=C(CN1CCN(S(=O)(=O)c2cc(Cl)ccc2Cl)CC1)Nc1ccc2c(c1)OCCO2	?	.	.	4.7
Cc1nc(NCCO)c2nc(-c3ccccc3)n(CC3CCN(C)CC3)c2n1	/	/	.	/
CCc1c(C)[nH]c2c1C(=O)[C@H](CN1CCOCC1)CC2	/	.	.	/
CC(=O)c1cccc(NC(=O)c2cc(C(C)C)on2)c1	/	16µM	.	/
Cc1ccc(Nc2nc(N)nc(CSc3nccn3C)n2)cc1	.	20µM	.	/
Fc1ccccc1CSc1ncnc2c1oc1ccccc12	/	13µM	.	?
Cc1c(C(=O)OC2CCCC2)[nH]c2c1C(=O)CC(c1ccco1)C2 (centres undefined)	/	.	25µM	/
CN1CCC2(CC1)CCN(C(=O)c1cccc(F)c1)CC2	/	.[11.4 µM]	?	/
Cc1ccc2nc(NC(=O)CN(C)S(=O)(=O)c3ccc(Br)s3)sc2c1	/	.	4µM	/
COC(=O)[C@H]1C[C@@H]1[C@H](NC(C)=O)c1ccccc1	/	/	.	/
C=CCNc1nc(N)c(C(=O)c2ccc3c(c2)OCO3)s1	.	.	.	.
Cc1ccc2[nH]c3c(N4CCN(Cc5ccccc5)CC4)ncnc3c2c1	/	.	/	.
Cc1ccc(S(=O)(=O)NCc2ccco2)cc1C	/	.	.	/
